Results on 7 compounds are retold here after PubChem BioAssay (EPA / NIEHS).

Results filed as inconclusive are left out. Active and inactive are the calls of the source. Rule for the calls, unless noted: active = hit-call score of the fitted dose curve at least 0.9, where 1 is the maximum; inactive = score below 0.9.

Assay [1] in a line: APR_HepG2_CellCycleArrest_24hr: Apredica 24-hour HepG2 Assay for Cell Cycle Arrest (AID 2282905).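 Note: cell cycle arrest scored as ratio of 2N to 4N nuclear DNA content.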 Conditions: imaging, actives raise or lower the signal. Summed up: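 Compounds (0.39 to 200 uM, final DMSO 0.5% v/v) are applied to HepG2 cells for 24 hours; cells are then fixed, permeabilized and nuclei labeled with Hoechst 33342. Automated imaging measures DNA content, and activity is fitted in both directions against DMSO.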

Assay [2] in a line: APR_HepG2_NuclearSize_24hr: Apredica 24-hour HepG2 Assay for Nuclear Size (AID 2282907). Conditions: high-content imaging, actives raise or lower the signal. A digest of the protocol: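 Nuclear size is measured by fluorescence high-content imaging of Hoechst-labelled HepG2 nuclei after 24 hr of treatment (0.39–200 uM, 0.5% DMSO). Cells are fixed in 3.7% formaldehyde before staining, and DMSO serves as the baseline for bidirectional curve fitting.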

Assay [3] is described as follows: APR_HepG2_CellLoss_24hr: Apredica 24-hour HepG2 Assay for Cell Loss (AID 2282908).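 For AC50: fit in both directions so a hit may be cell loss or gain.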 To be noted: high-content imaging. A digest of the protocol:
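Nuclear count serves as the viability measure: treated cells are fixed, permeabilized and labelled with Hoechst 33342, and six images per well are analysed to identify valid nuclei. Doses span 0.39–200 uM, and activity in either direction is scored against DMSO.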

Assay [4] can be described thus: APR_HepG2_MicrotubuleCSK_24hr: Apredica 24-hour HepG2 Assay for Microtubule CSK Stabilty (AID 2282909). To be noted: HepG2 microtubule cytoskeleton imaging, actives raise or lower the signal. Summed up: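 Compounds were applied to HepG2 cells for 24 hours across 0.39–200 uM in duplicate, with final DMSO at 0.5% v/v. Fixed, permeabilized cells were labeled for alpha-tubulin and nuclei, and tubulin fluorescence was quantified by imaging, fitted bidirectionally against DMSO.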

Assay [5] in a line: APR_HepG2_MitoticArrest_24hr: Apredica 24-hour HepG2 Assay for Mitotic Arrest (AID 2282910). To be noted: high-content imaging, actives raise or lower the signal. A digest of the protocol: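 HepG2, 24 hr dosing, 0.39–200 uM, 0.5% DMSO final. Formaldehyde-fixed, Triton-permeabilised, anti-phospho-histone H3 plus Hoechst. ArrayScan imaging at 20x; bidirectional fit vs DMSO baseline.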

Assay [6] in a line: APR_HepG2_MitoMembPot_24hr: Apredica 24-hour HepG2 Assay for Mitochondrial Membrane Potential (AID 2282911). Conditions: imaging, actives raise or lower the signal. Summed up:
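HepG2, 24 hr dosing, 10 concentrations 0.39–200 uM, 0.5% DMSO final. Live-cell MitoTracker Red CMXRos 250 nM 30 min, then 3.7% formaldehyde fix. HCS fluorescence imaging, 20x; bidirectional fit vs DMSO baseline.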

Assay [7] in a line: APR_HepG2_p53Act_24hr: Apredica 24-hour HepG2 Assay for p53 Activation (AID 2282913).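 Note: p53 protein immunofluorescence averaged per cell in HepG2 with Hoechst nuclei.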 To be noted: high-content imaging, actives raise or lower the signal. A digest of the protocol:
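Read-out: Cy5 immunofluorescence for p53 in fixed, permeabilized HepG2, imaged by HCS with Hoechst-defined nuclei. Dosing was 24 hr at 0.39–200 uM in 0.5% DMSO. Curves were fitted bidirectionally relative to DMSO.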

Assay [8] is described as follows: APR_HepG2_CellCycleArrest_72hr: Apredica 72-hour HepG2 Assay for Cell Cycle Arrest (AID 2282914). Conditions: high-content imaging, actives raise or lower the signal. A digest of the protocol:
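HepG2, 72 hr exposure, 10-point 0.39–200 uM, duplicate, 0.5% DMSO final. Fix 3.7% formaldehyde 30 min RT, Triton X-100 0.5%, Hoechst 33342 2 ug/mL. ArrayScan 20x, six fields/well; DNA content per nucleus; bidirectional fit vs DMSO.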

Assay [9] is described as follows: APR_HepG2_CellLoss_72hr: Apredica 72-hour HepG2 Assay for Cell Loss (AID 2282915). To be noted: high-content imaging. A digest of the protocol:
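HepG2 cells exposed 72 h to compound at 0.39–200 uM (10 concentrations, duplicate) in 0.5% DMSO. Fixed with 3.7% formaldehyde and Hoechst 33342-stained. Imaged at 20x; nuclear count gives cell number, fitted bidirectionally versus DMSO.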

Assay [10] in a line: APR_HepG2_P-H2AX_72hr: Apredica 72-hour HepG2 Assay for H2AX Phosphorylation (AID 2282916).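 Note: phospho-histone H2A.x immunostain intensity per cell marking DNA damage.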 Conditions: imaging, actives raise or lower the signal. Summed up: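 Human hepatoma HepG2 cells are dosed across ten concentrations (0.39 to 200 uM, 0.5% v/v DMSO) and incubated 72 hr. Phospho-histone H2A.x is then detected by antibody staining alongside c-Jun and Hoechst, and quantified by automated fluorescence imaging.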

The nature of assay [11]: APR_HepG2_MitoMembPot_72hr: Apredica 72-hour HepG2 Assay for Mitochondrial Membrane Potential (AID 2282917). Conditions: imaging, actives raise or lower the signal. A digest of the protocol:
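HepG2 cells dosed 72 hr with compound at 0.39–200 uM in duplicate, 0.5% v/v DMSO final. Mitochondria stained with 250 nM MitoTracker Red CMXRos for 30 min before formaldehyde fixation, imaged by high-content fluorescence; bidirectional fit versus DMSO.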

Assay [12] can be described thus: APR_HepG2_MitoticArrest_72hr: Apredica 72-hour HepG2 Assay for Mitotic Arrest (AID 2282918). Conditions: high-content imaging, actives raise or lower the signal. Summed up: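 HepG2, 72 hr exposure, 0.39–200 uM in duplicate, 0.5% v/v DMSO final. Formaldehyde-fixed, Triton-permeabilized, anti-phospho-histone H3/FITC plus Hoechst. ArrayScan imaging at 20x; curves fit bidirectionally against DMSO baseline.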

The nature of assay [13]: APR_HepG2_MicrotubuleCSK_72hr: Apredica 72-hour HepG2 Assay for Microtubule CSK Stabilty (AID 2282919). Conditions: HepG2 microtubule cytoskeleton, high-content imaging, actives raise or lower the signal. Summed up: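 HepG2, 72 hr cmpd exposure, 0.39–200 uM (10 pts, duplicate), 0.5% DMSO. 3.7% formaldehyde fix, 0.5% Triton perm, anti-alpha-tubulin/Cy5 plus Hoechst. HCS fluorescence intensity; bidirectional fit vs DMSO baseline; taxol as positive control.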

Assay [14] can be described thus: APR_HepG2_P-H2AX_24hr: Apredica 24-hour HepG2 Assay for H2AX Phosphorylation (AID 2282920). Conditions: high-content imaging, actives raise or lower the signal. Summed up: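 HCS fluorescence imaging of phospho-H2A.x immunostain (with Hoechst 33342 nuclear counterstain) in HepG2 after 24 hr compound exposure; 10 concentrations, 0.39–200 uM, duplicate wells, 0.5% v/v DMSO. Gain or loss of signal fitted relative to DMSO baseline.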

Assay [15] is described as follows: APR_HepG2_StressKinase_72hr: Apredica 72-hour HepG2 Assay for Stress Kinase (AID 2282921). To be noted: HepG2 stress kinase (phospho-c-Jun) imaging, actives raise or lower the signal. A digest of the protocol:
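After a 72 h compound treatment spanning 0.39 to 200 uM, formaldehyde-fixed cells are labelled for phosphorylated c-Jun and nuclei, imaged by automated fluorescence microscopy, and activity is fitted in both directions relative to DMSO controls.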

Assay [16] can be described thus: APR_HepG2_StressKinase_24hr: Apredica 24-hour HepG2 Assay for Stress Kinase (AID 2282922). Conditions: HepG2 stress kinase (phospho-c-Jun) imaging, actives raise or lower the signal. Summed up:
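Read-out: phospho-c-Jun immunofluorescence (Cy3 secondary) quantified by high-content imaging at 20x, nuclei defined by Hoechst 33342. Human HepG2 liver cells dosed 24 hr, 0.39–200 uM, DMSO 0.5% v/v; gain or loss of signal fitted relative to DMSO.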

Assay [17] in a line: APR_HepG2_p53Act_72hr: Apredica 72-hour HepG2 Assay for p53 Activation (AID 2282923).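 Note: average cellular p53 protein immunofluorescence intensity in HepG2 cells.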 To be noted: high-content imaging, actives raise or lower the signal. Summed up:
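Imaging-based endpoint: after 72 hr compound exposure (up to 200 uM, 0.5% DMSO), fixed and permeabilized monolayers were labelled with anti-p53 antibody and imaged; signal change in either direction was fitted relative to DMSO controls.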

Assay [18] is described as follows: APR_HepG2_MitoMass_72hr: Apredica 72-hour HepG2 Assay for Mitochondrial Mass (AID 2282924).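 Note: MitoTracker Red CMXRos stain intensity per cell imaged as mitochondrial mass.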 Conditions: high-content imaging, actives raise or lower the signal. Summed up: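 Read-out: MitoTracker Red fluorescence intensity from automated imaging (20x, six fields per well) in human HepG2 liver cells. Dosing ran 72 hr, 0.39–200 uM, 0.5% DMSO; bidirectional curve fitting versus DMSO baseline.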

Assay [19] is described as follows: APR_HepG2_NuclearSize_72hr: Apredica 72-hour HepG2 Assay for Nuclear Size (AID 2282925). To be noted: high-content imaging, actives raise or lower the signal. A digest of the protocol:
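Read-out: nuclear diameter from Hoechst 33342 images (ArrayScan, 20x, six fields/well), via cell-cycle image analysis. HepG2 were dosed 0.39–200 uM for 72 hr in 0.5% DMSO. Bidirectional fit relative to DMSO.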

Assay [20] in a line: ACEA_ER_80hr: ACEA Biosciences xCELLigence Real-Time Cell Analysis on Estrogen Receptor Agonism for Proliferation (AID 2282667; active = hit-call score of the fitted dose curve at least 0.9, where 1 is the maximum). To be noted: T47D proliferation, impedance (xCELLigence), 80 h. Summed up:
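Impedance readout (RT-CES) of T47D proliferation at 80 h post-dose; gain of signal vs DMSO baseline. Compounds: 8 conc, 1:4 serial, top 100 uM final, ≤0.5% DMSO; biological duplicate.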

As usually defined, the AC50 is the midpoint of the concentration-response curve, whichever way the signal moves. With `C=CC(=O)OCCCCCC(C)C`, the compound was called inactive in assay [1], in [2], in [3], in assay [4], in assay [5] and in assay [6]. Moreover, the outcome in assay [7], in assay [10], in assay [11], in assay [12], in [13] and in assay [14] was inactive. Further, the outcome in assay [15], in assay [16], in assay [17], in [18] and in [19] was inactive. Further, the AC50 in assay [8] was 108 µM (active); in assay [9] it was 92.1 µM (active).

As for `Cn1sc(Cl)cc1=O`, the result in assay [1], in assay [2], in assay [4], in assay [6], in assay [8] and in assay [16] was inactive. Besides, the call in assay [19] was inactive. Moreover, the AC50 was 109 µM (active) in assay [3]; 110 µM (active) in assay [5]; 113 µM (active) in assay [7]; 104 µM (active) in assay [9]; 109 µM (active) in assay [10]; 120 µM (active) in assay [11]. Also, the AC50 is 97.3 µM (active) in assay [12]; 135 µM (active) in [13]; 110 µM (active) in assay [14]; 111 µM (active) in assay [15]; 106 µM (active) in [17]; 163 µM (active) in assay [18].

Consider `CC12CC1(C)C(=O)N(c1cc(Cl)cc(Cl)c1)C2=O` (stereo not given), for which the compound was classed as inactive in [1], in assay [2], in assay [3], in assay [4], in [5] and in [6]. The result in assay [7], in assay [8], in assay [9], in [10], in assay [11] and in [12] was inactive. Besides, the compound was called inactive in assay [13], in assay [14], in [15], in [16], in [17] and in assay [18]. Also, the call in [19] was inactive.

In the case of `CC1(C)Cc2cccc(O)c2O1`, the compound was called inactive in [20].

With `C[C@]12CCC(=O)C[C@@H]1CC[C@@H]1[C@@H]2CC[C@]2(C)[C@@H](O)CC[C@@H]12`, the compound was classed as inactive in [1], in assay [2], in assay [3], in assay [4], in [5] and in assay [6]. Also, the compound was classed as inactive in assay [7], in assay [8], in assay [11], in [12], in [13] and in [14]. The compound was called inactive in [15], in [16], in [17], in [18] and in assay [19]. Also, the concentration at half-maximal activity (AC50) in assay [9] is 64.5 µM (active); in assay [10], 91.2 µM (active).

For the compound `CC(C)(C)c1cc(O)ccc1O`, the call in [1], in assay [2], in assay [4], in [5], in assay [7] and in assay [8] was inactive. Also, the outcome in assay [10], in assay [11], in assay [12], in assay [13], in assay [14] and in [15] was inactive. The outcome in assay [16] and in assay [17] was inactive. For the same compound, the AC50 in [3] was 125 µM (active); in [6] it was 114 µM (active); in [9] it was 144 µM (active); in assay [18], 108 µM (active); in assay [19] it was 110 µM (active).

As to `Oc1cccc2cccnc12`, the half-maximal activity concentration (AC50) in [1] is 15.4 µM (active); in assay [3], 2.29 µM (active); in [7], 25.9 µM (active); in assay [8], 1.59 µM (active); in assay [9], 2.66 µM (active); in assay [10], 16.9 µM (active). The AC50 in assay [12] is 5.23 µM (active); in assay [15] it was 18.8 µM (active); in assay [17], 4.12 µM (active); in assay [18] it was 3.1 µM (active). In addition, the compound was called inactive in [2], in [4], in assay [5], in assay [6], in assay [11] and in assay [13]. In addition, the compound was classed as inactive in [14], in [16] and in assay [19].
